According to article PMC10668032, “Altered binding affinity of SIX1-Q177R correlates with enhanced WNT5A and WNT pathway effector expression in Wilms tumor”:
In all, about 33,000 sequences were measured (“e-score”: median about -0.053, highest 2% from about 0.38 on). The full list was thinned out, with the highest values kept by preference.

target: T1, SIX1 homeodomain (reference allele) (human, UniProt Q15475 108-198); assay: universal protein binding microarray; Universal all-10-mer PBM (8x60K, AMADID 030236), 300 nM GST-tagged protein, Alexa Fluor 488 anti-GST; buffer, salt, pH and temperature not stated (as in Berger); high values mean tight binding; details: protein: ivt; tags: N-terminal GST; dsDNA, one strand shown
T1 sequence: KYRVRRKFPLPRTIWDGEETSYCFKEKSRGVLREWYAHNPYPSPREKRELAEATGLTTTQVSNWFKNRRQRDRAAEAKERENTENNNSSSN
How it was run: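 Homeodomains fused to GST were made by in vitro transcription/translation and measured by anti-GST western blot with a recombinant GST standard curve. At 300 nM final concentration, they were applied in duplicate to universal 'all 10-mer' protein binding microarrays (8×60K format).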

| Sequence | binding signal [E-score] |
| --- | --- |
| ATTAAATA | 0.24 ± 0.0313 |
| CAATAATA | 0.223 ± 0.0513 |
| ATCATGCA | 0.225 ± 0.0116 |
| GTATTTAA | 0.172 ± 0.0151 |
| GCATATTA | 0.249 ± 0.0567 |
| GTCTGGTA | 0.151 ± 0.048 |
| CTATCGAA | 0.228 ± 0.0495 |
| ATCTAGCC | 0.18 ± 0.0214 |
| GGTATGAA | 0.224 ± 0.00641 |
| CGAGATGA | 0.187 ± 0.0163 |
| CGATATTA | 0.365 ± 0.045 |
| CCGATACG | 0.425 ± 0.0199 |
| ATACGTAC | 0.336 ± 0.0217 |
| AATTAATA | 0.191 ± 0.0409 |
| ATATCCGA | 0.429 ± 0.0108 |
| CTTTGATC | 0.213 ± 0.0316 |
| AACCGATC | 0.335 ± 0.00772 |
| CGTGATCC | 0.41 ± 0.0121 |
| ATGTATCC | 0.407 ± 0.00354 |
| ATATAATA | 0.322 ± 0.053 |
| ATAGGATA | 0.415 ± 0.0252 |

| Sequence | binding signal [E-score] |
| --- | --- |
| TATCTCCA | 0.282 ± 0.0362 |
| CTATCCTC | 0.282 ± 0.0379 |
| ATATCAAG | 0.423 ± 0.0464 |
| TAAGATCA | 0.293 ± 0.0543 |
| ATCTATTC | 0.24 ± 0.00333 |
| CGACACCA | 0.416 ± 0.0371 |
| ATCACTGG | 0.215 ± 0.00955 |
| TATCGTAA | 0.296 ± 0.0233 |
| AACCGTAT | 0.275 ± 0.0195 |
| ATACGCTC | 0.245 ± 0.0572 |
| ATCGGGTA | 0.337 ± 0.0486 |
| GGGGTCAA | 0.151 ± 0.00175 |
| ACCGTCTC | 0.251 ± 0.0203 |
| GGATGGTA | 0.214 ± 0.0386 |
| CGATCCAC | 0.375 ± 0.0695 |
| CAATCCGC | 0.29 ± 0.0084 |
| GCATCCGA | 0.203 ± 0.0461 |
| GAATACGA | 0.24 ± 0.0047 |
| GTTTGATA | 0.379 ± 0.067 |
| GGTATCCA | 0.464 ± 0.0172 |
| CGTATCAG | 0.465 ± 0.00812 |

| Sequence | binding signal [E-score] |
| --- | --- |
| GACACGGA | 0.196 ± 0.00735 |
| GCGGATTA | 0.318 ± 0.0316 |
| GCGATACA | 0.3759 ± 0.00354 |
| ATACCGGA | 0.381 ± 0.0112 |
| CGTATGAA | 0.15 ± 0.0134 |
| CCTATCTA | 0.178 ± 0.0299 |
| GCGATCGC | 0.378 ± 0.0183 |
| ATATCGAT | 0.411 ± 0.0335 |
| GTATCCTA | 0.409 ± 0.00666 |
| AGATACGA | 0.279 ± 0.0423 |
| ATACGGAC | 0.193 ± 0.00348 |
| ATCTCGAG | 0.215 ± 0.0177 |
| GTATTGTA | 0.272 ± 0.0188 |
| CACTATCC | 0.295 ± 0.013 |
| ATATCGTC | 0.382 ± 0.0428 |
| CCAGATCG | 0.292 ± 0.0492 |
| GCTAATAC | 0.244 ± 0.0389 |
| CTGGTATA | 0.255 ± 0.0119 |
| GACCGATC | 0.246 ± 0.028 |
| ATACGATG | 0.277 ± 0.0162 |
| CTGTATTA | 0.18 ± 0.00737 |

| Sequence | binding signal [E-score] |
| --- | --- |
| CATACATG | 0.154 ± 0.0235 |
| CTATCGTA | 0.266 ± 0.0154 |
| TCCGATAA | 0.223 ± 0.0291 |
| ATACACAG | 0.289 ± 0.0145 |
| ATCCGCTG | 0.305 ± 0.0121 |
| GCCTGATA | 0.321 ± 0.0449 |
| GTATACGA | 0.308 ± 0.0266 |
| TGATACCA | 0.4811 ± 0.00363 |
| CGAATACA | 0.151 ± 0.0627 |
| TGAAACCA | 0.163 ± 0.0347 |
| GAGATCCC | 0.378 ± 0.0279 |
| GGTGTCCA | 0.314 ± 0.0555 |
| GGATCCTA | 0.377 ± 0.0205 |
| GCTATCAA | 0.312 ± 0.0869 |
| ATCTCTCC | 0.184 ± 0.128 |
| CTATCGCA | 0.186 ± 0.0165 |
| GATCTTAC | 0.275 ± 0.0138 |
| AACCATAT | 0.303 ± 0.013 |
| CTAGATGC | 0.153 ± 0.0669 |
